Percent Effect data for 17 compounds are collected here from ChEMBL document CHEMBL3988442, “University of Dundee, Small-Polar-MMV Screening Library” (2021).

What all share (format): functional
Set-up in all cases: scale not given: direction of the effect not stated beside the values
Holding throughout (conditions): 30 µM

Test [1] deals with T1, Aspartate--tRNA(Asp/Asn) ligase (Mycobacterium tuberculosis (strain ATCC 25618 / H37Rv)) (UniProt P9WFW3).
T1 sequence (whole entry): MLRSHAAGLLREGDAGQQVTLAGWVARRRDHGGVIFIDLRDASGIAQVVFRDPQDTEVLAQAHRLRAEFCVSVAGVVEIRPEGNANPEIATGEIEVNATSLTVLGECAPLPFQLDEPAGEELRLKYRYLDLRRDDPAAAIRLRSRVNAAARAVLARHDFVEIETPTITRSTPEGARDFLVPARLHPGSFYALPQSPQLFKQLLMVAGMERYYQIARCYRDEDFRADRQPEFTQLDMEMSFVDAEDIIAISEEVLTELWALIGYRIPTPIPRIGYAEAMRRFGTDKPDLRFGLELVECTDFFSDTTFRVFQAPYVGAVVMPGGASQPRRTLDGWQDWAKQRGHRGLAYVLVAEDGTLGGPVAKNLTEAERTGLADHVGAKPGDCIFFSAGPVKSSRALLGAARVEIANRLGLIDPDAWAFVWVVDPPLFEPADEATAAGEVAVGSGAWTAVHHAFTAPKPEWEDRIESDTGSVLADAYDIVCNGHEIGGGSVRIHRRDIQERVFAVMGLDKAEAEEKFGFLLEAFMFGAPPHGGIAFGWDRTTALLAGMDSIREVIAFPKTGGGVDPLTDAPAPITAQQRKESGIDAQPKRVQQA
The experiment in a line: Assay for Asp RNA synthetase-1 from Mycobacterium tuberculosis.

Test [2] concerns the target Shiga toxin 2 (Escherichia coli O157:H7) (UniProt P09385+P09386). Kind of test: E. coli 0.157:H7 Shiga Toxin SOP - stx2 screening assay.
In test [3] the target is AMP-activated protein kinase, AMPK (Homo sapiens) (UniProt P54646+O43741+P54619+Q9UGJ0+Q9Y478+Q13131+Q9UGI9). Kind of test: AMP-dependent Kinase enzyme assay. An in vitro enzyme assay that detects ADP turnover that is directly proportional to AMPK activity. This uses naive AMPK that is activated during the assay with MK-8722.

In the case of `CCc1nc(C2CCCN2C(=O)CCn2cncn2)no1` (stereo not drawn), the Percent Effect came out at 3.36% in test [1] and 5.08% in test [2].
Regarding `COc1ccc(NC(=O)c2ccc[nH]2)c(N2CCN(C(C)=O)CC2)n1`, the values for the Percent Effect in test [1] and in test [2] were 1.11% and 0.954%, respectively.
The matching figures for `COCC1CN(Cc2ccc(C)o2)Cc2cn(C)nc21` (stereo not drawn): 11.7% and -13.2%.
With `CC(C)(C)c1ccn(C2(C(=O)O)CCN(c3nccc(N)n3)CC2)n1`, the Percent Effect in test [1] was 3.12%; in test [2], -19.9%.
`Cc1cc(CN2CCN(CC(O)C(C)(C)C)CC2)no1` (stereo not drawn): the figures for the Percent Effect in test [1] and in test [2] were -13.9% and 0.649%, respectively.
The like results for `Cc1nocc1C(=O)N1CCc2c(CN(C)C(C)C)n[nH]c2C1` were, in that order, 0.866% and 3.98%.
For `Cc1cc(C)n(CC2CCCN2C(=O)c2ccc3c(c2)OCO3)n1` (stereo not drawn), the values for the Percent Effect in test [1] and in test [2] were -1.99% and -23.4%, respectively.
The like results for `CCc1ccccc1-n1nnc(C(=O)O)c1-c1ccccn1` were, in that order, 6.47% and -3.21%.
The matching figures for `O=C1N(c2cccc(Cl)c2)Cc2nc(=O)n(Cc3cccc(F)c3)n21`: 6.56% and -11.3%.
The like results for `CN(C)CCN1CCCC12CCN(C(=O)c1cnccn1)CC2` were, in that order, 1.96% and 0.984%.
In the case of `c1csc(-c2nc(CN3CCCC3Cn3cncn3)co2)c1` (stereo not drawn), the Percent Effect in test [1] is 3.68%; in test [2] it was -0.336%.
For the compound `CC1c2ncc(COc3cccnc3)n2CCN1C(=O)Cc1ccco1` (stereo not drawn), the figures for the Percent Effect in test [1] and in test [2] were -1.45% and -2.51%, respectively.
In the case of `Cc1ccc(C(=O)N2CCCS2(=O)=O)cc1Cl`, the Percent Effect in test [1] was -5.6%; in test [2], -5.68%.
Consider `Cc1cccc(NC2CCN(C(=O)Nc3cc(C)on3)CC2)n1`, for which the Percent Effect in test [1] was -5.71%; in test [2], -63.5%.
The like results for `Cc1ncsc1CN1C[C@H](C(=O)N2CCCO2)[C@@H]2CCO[C@@H]2C1` were, in that order, -1.48% and -4.78%.
The like results for `CC(C)c1nnc2n1CCN(C(=O)c1ccc3cc[nH]c3c1)C2` were, in that order, -2.98% and 3.97%.
On to `Cn1cc(C2=CCN(CCC(=O)NCc3ccc(Cl)cc3)CC2)cn1`, for which the Percent Effect in test [3] worked out at 6.44%.
